Assay results reported in PubChem BioAssay (NCATS).
Results filed as inconclusive are left out. The source made the active and inactive calls. The call rests on the fitted dose curve; in most records, active means well fitted curve in the direction sought with a large enough effect; inconclusive means small, poorly fitted or top-dose-only effect, or another doubt; inactive means no such curve, though single readings can be large; an effect the other way counts as inactive or inconclusive.

What was measured:
MCC-13 = assay: qHTS assay to identify novel small-molecules to repurpose for Merkel cell carcinoma treatment (AID 1296009); details: MCC and control cell lines, CellTiter-Glo viability, 72 h; series mostly up to 46 µM; further: nearly all actives have a fitted effect of over 60% in size
Summary of the method: (§1)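 qHTS format: cells treated with library compounds in DMSO across 8 (NPC) or 11 (MIPE) concentrations. Readout after 72 hr at 37 degree celsius was CellTiter-Glo luminescence.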

MCC-26 = assay: as above; details: MCC and control cell lines, CellTiter-Glo viability, 72 h; series mostly up to 46 µM
Summary of the method: as §1

MKL-2 = assay: as above; details: MCC and control cell lines, CellTiter-Glo viability, 72 h; series mostly up to 46 µM
Summary of the method: as §1

CASKI = assay: Primary qHTS to identify gynecologic anti-cancer compounds using libraries of approved drugs and bioactive compounds (AID 1345084); details: Gynecologic cancer cell panel viability, ATPlite luminescence, 48 h; series mostly up to 57.5 µM; further: nearly all actives have a fitted effect of over 55% in size
Summary of the method: (§2)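 Cells, 1,000 per well, plated 16 h, then exposed 48 h at 37 C to compounds. Viability by ATPlite luminescence after 15 min at room temperature.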

HeLa = assay: as above; details: Gynecologic cancer cell panel viability, ATPlite luminescence, 48 h; series mostly up to 57.5 µM
Summary of the method: as §2

HEK293 = assay: Cytotoxic Profiling of Annotated Libraries Using Quantitative High-Throughput Screening (AID 1296008); details: Five cell lines viability, CellTiter-Glo ATP luminescence, 48-72 h; max response: hits give low values; further: nearly all actives have a fitted effect of over 60% in size
Summary of the method: (§3)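 Compounds were pin-transferred onto cells and incubated 48 or 72 hr at 37 degree Celsius, 95% humidity. CellTiter-Glo was added, plates sat 10 min at room temperature, then ATP-coupled luminescence was imaged as the viability read-out.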

UISO = assay: qHTS assay to identify novel small-molecules to repurpose for Merkel cell carcinoma treatment (AID 1296009); details: MCC and control cell lines, CellTiter-Glo viability, 72 h; series mostly up to 46 µM; further: nearly all actives have a fitted effect of over 60% in size
Summary of the method: as §1

C33A = assay: Primary qHTS to identify gynecologic anti-cancer compounds using libraries of approved drugs and bioactive compounds (AID 1345084); details: Gynecologic cancer cell panel viability, ATPlite luminescence, 48 h; series mostly up to 57.5 µM; further: nearly all actives have a fitted effect of over 55% in size
Summary of the method: as §2

CAOV3 = assay: as above; details: Gynecologic cancer cell panel viability, ATPlite luminescence, 48 h; series mostly up to 57.5 µM
Summary of the method: as §2

Es-2 = assay: as above; details: Gynecologic cancer cell panel viability, ATPlite luminescence, 48 h; series mostly up to 57.5 µM
Summary of the method: as §2

Hek293T [1] = assay: as above; details: Gynecologic cancer cell panel viability, ATPlite luminescence, 48 h, control line for the selectivity index; series mostly up to 57.5 µM
Summary of the method: as §2

HaCat [2] = assay: Cytotoxic Profiling of Annotated Libraries Using Quantitative High-Throughput Screening (AID 1296008); details: Five cell lines viability, CellTiter-Glo ATP luminescence, 48-72 h; max response: hits give low values; further: nearly all actives have a fitted effect of over 60% in size
Summary of the method: as §3

KB-3-1 = assay: as above; details: Five cell lines viability, CellTiter-Glo ATP luminescence, 48-72 h; max response: hits give low values
Summary of the method: as §3

NIH3T3 [3] = assay: as above; details: Five cell lines viability, CellTiter-Glo ATP luminescence, 48-72 h; max response: hits give low values
Summary of the method: as §3

MKL-1 = assay: qHTS assay to identify novel small-molecules to repurpose for Merkel cell carcinoma treatment (AID 1296009); details: MCC and control cell lines, CellTiter-Glo viability, 72 h; series mostly up to 46 µM; further: nearly all actives have a fitted effect of over 60% in size
Summary of the method: as §1

NIH3T3 [4] = assay: as above; details: MCC and control cell lines, CellTiter-Glo viability, 72 h; series mostly up to 44.8 µM
Summary of the method: as §1

WaGa = assay: as above; details: MCC and control cell lines, CellTiter-Glo viability, 72 h; series mostly up to 46 µM
Summary of the method: as §1

HACAT [5] = assay: as above; details: MCC and control cell lines, CellTiter-Glo viability, 72 h; at 44.8 µM (top of the series) unless noted
Summary of the method: as §1

HEK293T [6] = assay: as above; details: MCC and control cell lines, CellTiter-Glo viability, 72 h; at 44.8 µM (top of the series) unless noted
Summary of the method: as §1
On the % scale 0 is the no-effect control and ±100 the full control effect; potency means the concentration at half of the fitted maximal effect.

CNC1CCC(N(Cc2cccc(-c3ccncc3)c2)C(=O)c2sc3ccccc3c2Cl)CC1 (stereo not drawn)
active: Potency (MKL-2) 16.6 µM | Potency (CASKI) 22.4 µM
inactive: Potency (MCC-13) | Potency (MCC-26) | Potency (HeLa)

Cc1ccc2c(c1)C(=O)[C@]1(O)CCN(c3ccccc3)C1=N2
inactive: max response (HEK293) -19.6% | Potency (MCC-13) | Potency (MCC-26) | Potency (MKL-2) | Potency (UISO) | Potency (C33A) | Potency (CAOV3) | Potency (CASKI) | Potency (Es-2) | Potency (HeLa) | Potency (Hek293T [1])

CO[C@H]1O[C@@H]2O[C@@]3(C)CC[C@@H]4[C@@H](C)CC[C@@H]([C@H]1C)[C@@]24OO3
active: Potency (WaGa) 20.9 µM
inactive: max response (HaCat [2]) -9.33% | outcome (KB-3-1) | outcome (NIH3T3 [3]) | Potency (MCC-13) | Potency (MCC-26) | Potency (MKL-1) | Potency (NIH3T3 [4])

O=C1CN2Cc3c(ccc(Cl)c3Cl)N=C2N1
inactive: max response (HaCat [2]) -28.5% | Potency (MCC-13) | Potency (MCC-26) | Potency (MKL-1) | Potency (MKL-2) | Potency (UISO) | Potency (WaGa)

C=CCc1cccc(C=NNC(=O)CN2CCN(Cc3ccccc3)CC2)c1O
active: Potency (HEK293) 13.2 µM | Potency (MKL-1) 9.35 µM | Potency (MKL-2) 16.6 µM | Potency (WaGa) 16.6 µM

CON(C)C(=O)N1N=C(c2cc(F)ccc2F)S[C@]1(CCCN)c1ccccc1
inactive: max response (HaCat [2]) -26.8% | max response (NIH3T3 [3]) -18.9% | Potency (MKL-1) | Potency (MKL-2) | Potency (UISO) | Potency (WaGa)
active: Potency (KB-3-1) 0.0008 µM | Potency (MCC-13) 0.0093 µM

CN1CCC[C@H]1CCO[C@](C)(c1ccccc1)c1ccc(Cl)cc1
inactive: outcome (HaCat [2]) | max response (KB-3-1) -5.55% | max response (NIH3T3 [3]) -18.8% | outcome (HACAT [5]) | Potency (MCC-13) | Potency (MCC-26) | Potency (MKL-1) | Potency (MKL-2) | Potency (UISO) | Potency (WaGa)

Cc1ccc(NC(=O)c2cccc(N(C)C)c2)cc1NC(=O)c1ccc(O)cc1
active: Potency (MKL-1) 8.33 µM | Potency (MKL-2) 2.96 µM | Potency (WaGa) 8.33 µM
inactive: outcome (HaCat [2]) | max response (KB-3-1) 5.76% | max response (NIH3T3 [3]) 3.99% | outcome (HACAT [5]) | Potency (MCC-13)

CCN(CC)CCCCNc1nc2cc(Cl)c(Cl)cc2nc1-c1ccc(-c2cccs2)s1
inactive: Potency (MCC-26)
active: Potency (KB-3-1) 13.2 µM | Potency (MKL-1) 23.5 µM | Potency (MKL-2) 14.8 µM

CC(C)C[C@@H](C(=O)N[C@H](C(=O)OC1CCCC1)c1ccccc1)[C@H](O)C(=O)NO
active: Potency (HEK293) 18.7 µM | Potency (MKL-2) 23.5 µM | Potency (WaGa) 7.43 µM
inactive: Potency (MCC-13) | Potency (MCC-26) | Potency (MKL-1)

CC[C@H](C)n1cc(C)c2c(C(=O)NCc3c(C)cc(C)[nH]c3=O)cc(-c3ccc(N4CCNCC4)nc3)cc21
inactive: outcome (HaCat [2]) | outcome (NIH3T3 [3]) | outcome (HACAT [5]) | Potency (MCC-13) | Potency (MCC-26) | Potency (MKL-1) | Potency (MKL-2) | Potency (NIH3T3 [4]) | Potency (UISO) | Potency (WaGa)

Fc1ccc(C(c2ccc(F)cc2)N2CCN(CC=Cc3ccccc3)CC2)cc1
inactive: Potency (MCC-13) | Potency (MCC-26) | Potency (MKL-1) | Potency (MKL-2) | Potency (UISO) | Potency (WaGa)

Cc1nn(Cc2ccccc2Cl)c(C)c1CN(C)CC(O)COc1ccc(Cl)cc1 (stereo not drawn)
active: Potency (HEK293) 18.7 µM
inactive: Potency (MCC-13) | Potency (MCC-26) | Potency (MKL-1) | Potency (WaGa)

C[C@@H]1[C@H](C)CC[C@]2(C(=O)O)CC[C@]3(C)C(=CC[C@@H]4[C@@]5(C)CC[C@H](O)C(C)(C)[C@H]5CC[C@]43C)[C@@H]12
inactive: outcome (HACAT [5]) inactive [at 92 µM] | outcome (HEK293T [6]) inactive [at 92 µM] | Potency (MCC-13) | Potency (MCC-26) | Potency (MKL-2) | Potency (NIH3T3 [4])

CNC(=O)[C@H](Cc1ccccc1)NC(=O)[C@H](CC(C)C)[C@H](CSc1cccs1)C(=O)NO
active: Potency (HaCat [2]) 13.2 µM
inactive: max response (KB-3-1) 2.61% | max response (NIH3T3 [3]) 0.205% | Potency (MCC-13) | Potency (MCC-26) | Potency (MKL-1) | Potency (MKL-2) | Potency (UISO)

COc1ccc(-c2oc3c(CC=C(C)C)c(O)cc(O)c3c(=O)c2O)cc1
inactive: outcome (HaCat [2]) | max response (KB-3-1) 6.49% | outcome (NIH3T3 [3]) | outcome (HACAT [5]) | Potency (MCC-13) | Potency (MCC-26) | Potency (MKL-1) | Potency (MKL-2) | Potency (NIH3T3 [4]) | Potency (UISO) | Potency (WaGa)

CN(C)CCCNC(=O)c1ccc(-c2cc(O)c3ncccc3c2)cc1
inactive: max response (HaCat [2]) -4.67% | max response (NIH3T3 [3]) -2.36% | Potency (MCC-13) | Potency (MCC-26) | Potency (C33A) | Potency (CAOV3) | Potency (CASKI) | Potency (Es-2) | Potency (HeLa) | Potency (Hek293T [1])

CCCCc1ccc(NS(=O)(=O)c2ccc(C)c(C(=O)N3CCN(c4cccc(C)c4C)CC3)c2)cc1
inactive: max response (HaCat [2]) -17% | Potency (MCC-13) | Potency (MCC-26) | Potency (MKL-1) | Potency (MKL-2) | Potency (WaGa)
